The structures appear in SMILES notation. Compounds without any hit were thinned out: in the full panel of roughly 83,000, 20% have a hit.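 Plates (96-well) were seeded with cells, treated with compound at one concentration, and incubated for 48 hours before percent growth was determined.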 Values without a mark were called inactive. The source made the active and inactive calls. How the source made its calls: active means growth percent below 10; inactive means the rest.

Test systems include DU-145 prostate; K-562 leukemia; MALME-3M melanoma; MDA-MB-231 breast; RXF 393 renal; SF-268 CNS; SF-295 CNS; SF-539 CNS; UACC-257 melanoma; M14 melanoma.
Common to all, as to experiment: NCI-60 one-dose screen, 48 h (100 = growth as untreated, 0 = no growth, -100 = all killed)
What all share (settings): 10 µM unless noted

Consider `Clc1ccc(CNc2nc(SCCN3CCOCC3)nc3c2cnn3CC(Cl)c2ccc(Br)cc2)cc1` (stereo not given), for which the growth with DU-145 prostate was 57.1%; in the test on K-562 leukemia, 7.71% (active); with MALME-3M melanoma, 1.86% (active); in the test on MDA-MB-231 breast, 44.1%; in the test on RXF 393 renal, 51.1%; in the test on SF-268 CNS, 49.3%. Besides, the growth in the test with SF-295 CNS is 14.3%; with SF-539 CNS, 27.4%; in the test on UACC-257 melanoma it was 33.2%; in the test with M14 melanoma, 37.2%.

For the compound `O=C(CSc1nnc(-c2ccc(-c3nc4ccc(Cl)cc4[nH]3)cc2)o1)Nc1ccccc1`, the growth with DU-145 prostate was 6.69% (active); with K-562 leukemia it was 12.3%; in the test on MALME-3M melanoma, 2.32% (active); with MDA-MB-231 breast it was -52% (active); in the test with RXF 393 renal, -40.6% (active); in the test on SF-268 CNS, 49.1%. Besides, the growth in the test with SF-295 CNS was 75.7%; with SF-539 CNS it was -92.8% (active); in the test on UACC-257 melanoma it was 47.7%; with M14 melanoma, 4.09% (active).

Take `N#CC1=C(c2cccs2)Nc2c(c(-c3ccccc3)nn2-c2ccccc2)C12C(=O)Nc1ccc(Br)cc12` (stereo not given): the growth with DU-145 prostate was 31.5%; in the test with K-562 leukemia it was 2.75% (active); with MALME-3M melanoma, -18.7% (active); in the test with MDA-MB-231 breast, -34% (active); with RXF 393 renal, -39.7% (active); with SF-268 CNS, 15.7%. For the same compound, the growth was -37.3% (active) in the test with SF-295 CNS, -62.4% (active) with SF-539 CNS, 35.8% with UACC-257 melanoma and -72.1% (active) with M14 melanoma.

In the case of `COc1ccc(N=Nc2c(N)nn3c(N)c(C#N)c(-c4ccccc4)nc23)cc1`, the growth in the test with DU-145 prostate is 24.4%; in the test on K-562 leukemia, 71.8%; in the test on MALME-3M melanoma, 28.5%; in the test with MDA-MB-231 breast it was 9.1% (active); with RXF 393 renal, 8.34% (active); with SF-268 CNS, 11.6%. For the same compound, the growth is 39.4% in the test on SF-295 CNS, -3.46% (active) in the test with SF-539 CNS, 71% in the test on UACC-257 melanoma and 74.2% in the test on M14 melanoma.

As to `CCCCNc1ccc2c3c(cccc13)C(=O)N(c1cccc(-c3nn(-c4ccccc4)cc3-c3nc4ccccc4s3)c1)C2=O`, the growth in the test on DU-145 prostate was 106%; in the test on K-562 leukemia, 89.5%; in the test on MALME-3M melanoma it was 103%; in the test with MDA-MB-231 breast, 99.1%; in the test with RXF 393 renal, 98.5%; in the test on SF-268 CNS, 109%. Also, the growth is 104% in the test with SF-295 CNS, 101% with SF-539 CNS, 113% with UACC-257 melanoma and 99.6% in the test with M14 melanoma.

For `O=C(N/N=C/c1ccc(Cl)cc1)c1ccc(OCc2nc3ccc(Cl)cc3[nH]2)cc1`, the growth in the test on DU-145 prostate was -36.1% (active); in the test with K-562 leukemia, 14.6%; in the test on MALME-3M melanoma, 37.5%; with MDA-MB-231 breast it was 6.26% (active); in the test on RXF 393 renal, -10% (active); with SF-268 CNS it was 82.1%. In addition, the growth was 13.8% in the test on SF-295 CNS, 67.6% in the test with SF-539 CNS, 24.8% in the test with UACC-257 melanoma and -14.1% (active) in the test with M14 melanoma.

As for `Cc1cc(C)c2[nH]c(=O)c(C(c3nnnn3Cc3ccc4c(c3)OCO4)N3CCN(C)CC3)cc2c1` (stereo not given), the growth was 103% in the test on DU-145 prostate; 107% with K-562 leukemia; 110% in the test on MALME-3M melanoma; 112% in the test on MDA-MB-231 breast; 114% with RXF 393 renal; 101% with SF-268 CNS. The growth was 104% in the test with SF-295 CNS, 104% in the test with SF-539 CNS, 110% in the test with UACC-257 melanoma and 111% with M14 melanoma.

Turning to `COc1ccc(NC2=C(I)C(=O)C(C)=C(C)C2=O)cc1`, the growth is 86.2% in the test on DU-145 prostate; 1.44% (active) with K-562 leukemia; 77.7% in the test with MALME-3M melanoma; -8.44% (active) with MDA-MB-231 breast; 58.6% in the test on RXF 393 renal; 45.3% with SF-268 CNS. In addition, the growth was 79% with SF-295 CNS, -28.1% (active) in the test with SF-539 CNS, -14.2% (active) in the test with UACC-257 melanoma and 96.1% with M14 melanoma.

In the case of `COC(=O)c1c(C(=O)OC)c2ccc3c4ccccc4ccc3n2c1C(=O)C(C)Br` (stereo not given), the growth with DU-145 prostate was 71.7%; with K-562 leukemia, 4.34% (active); in the test on MALME-3M melanoma it was 37.9%; in the test on MDA-MB-231 breast it was 33.1%; in the test on RXF 393 renal, 32.8%; with SF-268 CNS it was 69.3%. Besides, the growth is 78% with SF-295 CNS, 17.2% in the test with SF-539 CNS, 57% in the test with UACC-257 melanoma and 46.5% in the test on M14 melanoma.

On to `COc1ccc(-c2cc(-c3cc(OC)c(OC)c(OC)c3)[nH]c(=O)c2C#N)cc1`, for which the growth in the test with DU-145 prostate is 93%; in the test with K-562 leukemia, 79.1%; in the test on MALME-3M melanoma it was 29.7%; with MDA-MB-231 breast it was 1.65% (active); in the test with RXF 393 renal, 14.6%; with SF-268 CNS it was 54.3%. For the same compound, the growth with SF-295 CNS is 59.1%; in the test with SF-539 CNS it was -18.3% (active); in the test on UACC-257 melanoma it was 96.4%; with M14 melanoma, 96.7%.

As for `COc1ccc(N=Nc2c(N)nn3c(-c4ccc(F)cc4)ccnc23)cc1`, the growth in the test on DU-145 prostate was 79.9%; with K-562 leukemia, 71.9%; in the test on MALME-3M melanoma, 40.4%; in the test with MDA-MB-231 breast, 77.2%; with RXF 393 renal, 106%; with SF-268 CNS, 83.5%. Besides, the growth is 87.7% in the test on SF-295 CNS, 67.5% in the test on SF-539 CNS, 81.8% in the test with UACC-257 melanoma and 51.3% with M14 melanoma.

Consider `CC[C@]12C=CCN3CC[C@@]4(c5ccc(OC)cc5N(C)[C@H]4[C@@](O)(C(=O)OC)[C@@H]1OC(=O)CCC[P+](c1ccc(OC)cc1)(c1ccc(OC)cc1)c1ccc(OC)cc1)[C@@H]32`, for which the growth was -75.4% (active) in the test with DU-145 prostate; -1.75% (active) with K-562 leukemia; -97.8% (active) with MALME-3M melanoma; -97% (active) in the test with MDA-MB-231 breast; -92.6% (active) with RXF 393 renal; -34.3% (active) in the test on SF-268 CNS. Moreover, the growth in the test on SF-295 CNS was -93.7% (active); in the test with SF-539 CNS it was -98.9% (active); in the test with UACC-257 melanoma, -93.5% (active); in the test with M14 melanoma, -88.4% (active).

With `COc1c(B(O)O)cc(F)cc1-c1nc2c(F)cc3[nH]ncc3c2c2c1CCCC2`, the growth in the test with DU-145 prostate is 14.6%; in the test on K-562 leukemia, 38.8%; in the test on MALME-3M melanoma, 50.9%; in the test with MDA-MB-231 breast it was 3.96% (active); in the test on RXF 393 renal it was -45.4% (active); with SF-268 CNS it was 30.3%. The growth in the test with SF-295 CNS was 15.2%; in the test on SF-539 CNS it was -44% (active); with UACC-257 melanoma, 40%; with M14 melanoma, 38.2%.

(Values after PubChem BioAssay (NCI).)
